# Where “and” joins values, the source holds several entries; their conditions need not be identical. Equal entries are not always repeated. Results filed as inconclusive are left out. Values without a mark were called inactive. Calls of active or inactive are those of the source. The call rests on the fitted dose curve; in most records, active means well fitted cell-killing curve with a large enough effect; inconclusive means small, poorly fitted or top-dose-only effect, or effect the other way; inactive means no such curve, though single readings can be large or run the other way.
# Experiments:
# [1] = Viability qHTS for spleen associated tyrosine kinase inhibitor (SYKi) naive MV4-11 cells (AID 1963823); details: MV4-11 AML viability, CellTiter-Glo luminescence, 72 h; series mostly up to 45 µM; further: nearly all actives have a fitted effect of over 40% in size
# Summary of the method: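 qHTS, SYK inhibitor-naive MV4-11; 500 cells/well; 72 hr compound exposure, 37 C; CellTiter-Glo added, 10 min RT; luminescence read.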
# [2] = Viability qHTS for spleen associated tyrosine kinase inhibitor (SYKi) drug resistant MV4-11 cells (AID 1963824); details: SYKi-resistant MV4-11 viability, CellTiter-Glo, 72 h; series mostly up to 45 µM; further: nearly all actives have a fitted effect of over 35% in size
# Summary of the method: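 CellTiter-Glo luminescence, read 10 min after reagent addition, reports viability after a 72 hr compound exposure. Cells are an MV4-11 line made resistant to SYK inhibition, seeded at 500 per well onto compound-containing plates.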
# Potency means the concentration at half of the fitted maximal effect.
Structure (SMILES),Potency [1],Potency [2],viability (% of control) [1],"viability, % of control [2]"
Clc1ccc(CO/N=C(\Cn2ccnc2)c2ccc(Cl)cc2Cl)c(Cl)c1,13300 nM (active),9.44 µM (active),–,–
Cc1sc2c(c1C)C(c1ccc(Cl)cc1)=N[C@@H](CC(N)=O)c1nnc(C)n1-2,83.3 nM (active),82 nM (active) and 83.3 nM (active),–,–
COC1C(O)C(C)OC(OC2C(CO)O[C@@H](O[C@@H]3CC4CCC5C(CC[C@]6(C)[C@@H](C7=CC(=O)OC7)CC[C@]56O)[C@@]4(C)[C@H](OC(C)=O)C3)C(O)C2O)C1O (stereo not given in full),2430 nM (active),1.09 µM (active),–,–
COC1CC(O[C@H]2CC[C@]3(C)C4CC[C@]5(C)[C@@H](C6=CC(=O)OC6)[C@@H](OC(C)=O)C[C@]5(O)C4CC[C@@H]3C2)OC(C)C1O (stereo not given in full),252 nM (active),0.178 µM (active),–,–
CCN1C[C@]2(COC)[C@H](O)C[C@H](OC)[C@]34[C@@H]5C[C@]6(O)[C@H](OC(=O)c7ccccc7)[C@@H]5[C@@](O)([C@H]([C@H](OC)[C@H]23)[C@@H]14)[C@@H](O)[C@@H]6OC,inactive,inactive,–,–
CC(=O)O[C@H]1C[C@@H](C)O[C@H]2O[C@@H]3CC4CC[C@@H]5C(CC[C@]6(C)[C@@H](C7=CC(=O)OC7)CC[C@]56O)[C@@]4(C=O)C[C@H]3O[C@]21O (stereo not given in full),43.2 nM (active),0.0485 µM (active),–,–
C[C@]12CC[C@H](O)CC1=CC[C@@H]1C2CC[C@]2(C)[C@@H](C3=CC(=O)OC3)CC[C@]12O (stereo not given in full),11400 nM (active),4.04 µM (active),–,–
C[C@@H]1CCC/C=C/[C@H]2C[C@@H](O)C[C@@H]2[C@@H](O)/C=C/C(=O)O1,184 nM (active),0.146 µM (active),–,–
Cc1cccc(NC(=O)c2ccc(C(F)(F)F)cc2C(=O)O)n1,inactive,inactive,–,–
CCCCCCC1C(=O)O[C@H](C)[C@H](NC(=O)c2cccc(NC=O)c2O)C(=O)O[C@@H](C)[C@@H]1OC(=O)CC(C)C (stereo not given in full),517 nM (active),0.291 µM (active),–,–
C[C@H](CCC(=O)O)C[C@H](C)C[C@H](C)C(=O)/C=C(\O)[C@H](C)C[C@H](C)C/C=C/[C@@H](C)[C@@H](O)[C@@H](C)[C@@H](O)C[C@@H]1CC[C@@](C)([C@H]2CC[C@@](C)([C@@H](C)O)O2)O1,2520 nM (active),2.82 µM (active),–,–
COC(=O)C1(C)CCC(O)C2(C)c3cc(O)c(C(C)C)cc3C(O)C(OC(C)=O)C12 (stereo not given),inactive,inactive,–,–
COc1ccc2c(c1)/C(=C/c1cnc[nH]1)C(=O)N2,461 nM (active),1.64 µM (active),–,–
C[C@@H]1Cc2c(Cl)cc(C(=O)N[C@@H](Cc3ccccc3)C(=O)O)c(O)c2C(=O)O1,718 nM (active),0.286 µM (active),–,–
Cc1c(N2C(=O)[C@@H]3[C@H](O)CCN3C2=O)ccc(C#N)c1Cl,inactive,inactive,–,–
C[C@H]1CCC[C@H](O)CCC/C=C/c2cc(O)cc(O)c2C(=O)O1,7310 nM (active),9.2 µM (active),–,–
COC1CC(O[C@H]2CC[C@@]3(C)C(=CCC4C3C(O)[C@@H](O)[C@]3(C)[C@@H](C(C)=O)CC[C@]43O)C2)OC(C)C1OC1CC(OC)C(OC2OC(C)C(O)C(O)C2O)C(C)O1 (stereo not given in full),–,–,67.1% [at 9.25 µM],103% [at 9.25 µM]
O=C(N[C@@H](COc1ccc2[nH]c(=O)[nH]c2c1)c1ccccc1)c1cccn(Cc2ccc(F)c(F)c2)c1=O,11600 nM (active),11.6 µM (active),–,–
COC(=O)[C@@]1(C)C(=O)C=C[C@]2(C)c3c(O)cc(C(C)C)cc3[C@H](O)[C@@H](OC(C)=O)C12 (stereo not given in full),11200 nM (active),8.93 µM (active),–,–
CC1C/C=C/C(O)C(O)CC/C=C/c2cc(O)cc(O)c2C(=O)O1 (stereo not given),5700 nM (active),8.05 µM (active),–,–
CO[C@@H]1[C@@H](O)[C@@H](O[C@H]2CC[C@]3(C=O)C4CC[C@]5(C)[C@@H](C6=CC(=O)OC6)CC[C@]5(O)[C@@H]4CC[C@H]3C2)O[C@@H](C)[C@H]1O[C@@H]1O[C@H](CO[C@@H]2O[C@H](CO)[C@@H](O)[C@H](O)[C@H]2O)[C@@H](O)[C@H](O)[C@H]1O (stereo not given in full),3900 nM (active),1.38 µM (active),–,–
COc1cccc(NCC(F)Cn2c3ccc(Br)cc3c3cc(Br)ccc32)c1 (stereo not given),2060 nM (active),2.06 µM (active),–,–
CC(C)(O)/C=C/C(=O)[C@](C)(O)[C@H]1[C@H](O)C[C@@]2(C)[C@@H]3CC=C4[C@@H](C=C(O)C(=O)C4(C)C)[C@]3(C)C(=O)C[C@]12C,59.6 nM (active),0.0376 µM (active),–,–
CC1=CC(=O)[C@@H](O)[C@]2(C)C3[C@@H](O)[C@@H]4OC(=O)[C@@H]([C@H]4C)[C@]3(C)C(=O)C[C@@H]12 (stereo not given in full),904 nM (active),1.01 µM (active),–,–
COC1CC(OC2CCC3(C=O)C(CCC4C3CCC3(C)C(C5=CC(=O)OC5)CCC43O)C2)OC(C)C1OC1OC(CO)C(O)C(O)C1O (stereo not given),86.2 nM (active),0.0544 µM (active),–,–

Structure (SMILES),Potency [1],Potency [2],viability (% of control) [1],"viability, % of control [2]"
CCC(C)/C=C(C)/C=C/C1=CC2=C(Cl)C(=O)C(C)(OC(C)=O)C(=O)C2=CO1 (stereo not given),inactive,8.05 µM (active),–,–
O=C(N[C@H]1CN2CCC1CC2)c1cc2cccc(Cl)c2s1,14600 nM (active),20.6 µM (active),–,–
O=C1N[C@@H](Cc2ccccc2)CN2CCCC[C@@H]12,inactive,inactive,–,–
C[C@@H](CN1CCC2(CC1)C(=O)NCN2c1cccc(F)c1)NC(=O)c1ccc(Br)cc1,16400 nM (active),13 µM (active),–,–
C[C@H]1O[C@@H](O[C@H]2C[C@@H](O)[C@]3(CO)C4C(CC[C@]3(O)C2)[C@@]2(O)CC[C@H](C3=CC(=O)OC3)[C@@]2(C)C[C@H]4O)[C@@H](O)[C@@H](O)[C@H]1O (stereo not given in full),172 nM (active),0.122 µM (active),–,–
CC1Oc2cc3c(-c4c(O)cc(O)c5c(O)c6c(cc45)OC(C)C(C)C6=O)c(O)cc(O)c3c(O)c2C(=O)C1C (stereo not given),5170 nM (active),4.61 µM (active),–,–
Clc1ccc(N2C[C@H]3CC[C@@H](C2)N3)nn1,inactive,inactive,–,–
COC1CC(O[C@H]2CC[C@@]3(C)C(CCC4C3CC[C@]3(C)C(C5=CC(=O)OC5)CCC43O)C2)OC(C)C1OC1OC(COC2OC(CO)C(O)C(O)C2O)C(O)C(O)C1O (stereo not given in full),1230 nM (active),0.693 µM (active),–,–
CN1CCCCC1Cn1cc(C(=O)c2cc([N+](=O)[O-])ccc2I)c2ccccc21 (stereo not given),14600 nM (active),10.3 µM (active),–,–
Nc1ncnc2c1ncn2[C@@H]1O[C@@H]2COP(O)(=S)O[C@H]2[C@H]1O (stereo not given in full),–,–,76.1% [at 9.25 µM],81% [at 9.25 µM]
COc1cc2cc(c1Cl)N(C)C(=O)C[C@H](OC(=O)C(C)C)[C@]1(C)O[C@@H]1[C@H](C)[C@@H]1C[C@@](O)(NC(=O)O1)[C@H](OC)/C=C/C=C(\C)C2,inactive,inactive,–,–
O=C1Nc2ccc3ncsc3c2/C1=C/c1cnc[nH]1,82 nM (active),0.164 µM (active),–,–
C=C1C(=O)CC2OC2(C)CC2OC(=O)C(=C)C2C(O)C1OC(=O)/C(C)=C\C (stereo not given),508 nM (active),0.57 µM (active),–,–
CC[C@@H]1C[C@H]2CC[C@H](O2)[C@H](C)C(=O)O[C@@H](C)C[C@@H]2CC[C@@H](O2)[C@@H](C)C(=O)O[C@H](CC)C[C@H]2CC[C@H](O2)[C@H](C)C(=O)O[C@@H](C)C[C@@H]2CC[C@@H](O2)[C@@H](C)C(=O)O1,30.6 nM (active),0.0193 µM (active),–,–
C[N@@+]1(CC2CC2)CC[C@]23c4c5ccc(O)c4O[C@H]2C(=O)CC[C@@]3(O)[C@H]1C5,inactive,inactive,–,–
CC[C@@H](C)[C@H]1C(=O)O[C@H](C(C)C)C(=O)N(C)[C@@H]([C@@H](C)CC)C(=O)O[C@H](C(C)C)C(=O)N(C)[C@@H]([C@H](C)CC)C(=O)O[C@H](C(C)C)C(=O)N1C,1220 nM (active),1.72 µM (active),–,–
Oc1ccc2c3c1O[C@H]1[C@H](N(CCCl)CCCl)CC[C@@]4(O)[C@@H](C2)N(CC2CC2)CC[C@]314,–,–,89.3% [at 9.25 µM],83.4% [at 9.25 µM]
Oc1ccc2[nH]cc(CCCCN3CC=C(c4ccccc4)CC3)c2c1,8410 nM (active),10.6 µM (active),–,–
CCC1NC(=O)C2C(Cl)C(Cl)CN2C(=O)C(C(C)O)NC(=O)CC(c2ccccc2)NC(=O)C(CO)NC1=O (stereo not given),inactive,inactive,–,–
CC1=CC2/C=C(\C)CCC(O)C(O)/C=C/C(=O)C23C(=O)NC(CC(C)C)C3C1C (stereo not given),1260 nM (active),1.42 µM (active),–,–
C[C@@H]1C(=O)O[C@H]2[C@H](O)[C@@]34[C@@H]5OC(=O)[C@@]3(O[C@@H]3OC(=O)[C@@H](O)[C@@]34[C@H](C(C)(C)C)[C@H]5O)[C@@]12O,inactive,inactive,–,–
CC/C=C/C=C/C1(C)OC(OC)=C(C(=O)C2C(C)C(=O)c3cc(OC)c(O)c(O)c3C2(C)O)C1=O (stereo not given),10000 nM (active),10 µM (active),–,–
CC[C@@]1(O)C(=O)OCc2c1cc1n(c2=O)Cc2cc3c(OC)cccc3nc2-1,14.3 nM (active),0.0114 µM (active),–,–
C=C(C)[C@@]12O[C@@H]1[C@@]1(C)C(=CC2=O)CC[C@@H](OC(C)=O)[C@@H]1C,2310 nM (active),2.31 µM (active),–,–
CO[C@@H]1C[C@H](O[C@H]2CC[C@@]3(C)C(CCC4C3CC[C@]3(C)[C@@H](C5=CC(=O)OC5)[C@@H](OC(C)=O)CC43O)C2)O[C@H](C)[C@@H]1O[C@H]1O[C@H](CO[C@@H]2O[C@H](CO)[C@@H](O)[C@H](O)[C@H]2O)[C@@H](O)[C@H](O)[C@H]1O (stereo not given in full),310 nM (active),0.155 µM (active),–,–

# — PubChem BioAssay (NCATS)
